Records with an inconclusive call do not appear. The source made the active and inactive calls. Rule for the calls, unless noted: active = hit-call score of the fitted dose curve at least 0.9, where 1 is the maximum; inconclusive = response in the unintended direction; inactive = score below 0.9.
Assays:
[1] = target: Glucocorticoid receptor (Homo sapiens) (UniProt P04150); assay: ATG_GR_TRANS: Attagene TRANS-FACTORIAL HepG2 Assay for human Glucocorticoid Receptor (GR) (AID 2282978); details: HepG2 Attagene TRANS GR reporter, mRNA transcription;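 note: activators score as hits since higher reporter transcript over DMSO is fitted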
Chain of Glucocorticoid receptor (Homo sapiens) (P04150 whole entry, looked up, the tested form may be a part): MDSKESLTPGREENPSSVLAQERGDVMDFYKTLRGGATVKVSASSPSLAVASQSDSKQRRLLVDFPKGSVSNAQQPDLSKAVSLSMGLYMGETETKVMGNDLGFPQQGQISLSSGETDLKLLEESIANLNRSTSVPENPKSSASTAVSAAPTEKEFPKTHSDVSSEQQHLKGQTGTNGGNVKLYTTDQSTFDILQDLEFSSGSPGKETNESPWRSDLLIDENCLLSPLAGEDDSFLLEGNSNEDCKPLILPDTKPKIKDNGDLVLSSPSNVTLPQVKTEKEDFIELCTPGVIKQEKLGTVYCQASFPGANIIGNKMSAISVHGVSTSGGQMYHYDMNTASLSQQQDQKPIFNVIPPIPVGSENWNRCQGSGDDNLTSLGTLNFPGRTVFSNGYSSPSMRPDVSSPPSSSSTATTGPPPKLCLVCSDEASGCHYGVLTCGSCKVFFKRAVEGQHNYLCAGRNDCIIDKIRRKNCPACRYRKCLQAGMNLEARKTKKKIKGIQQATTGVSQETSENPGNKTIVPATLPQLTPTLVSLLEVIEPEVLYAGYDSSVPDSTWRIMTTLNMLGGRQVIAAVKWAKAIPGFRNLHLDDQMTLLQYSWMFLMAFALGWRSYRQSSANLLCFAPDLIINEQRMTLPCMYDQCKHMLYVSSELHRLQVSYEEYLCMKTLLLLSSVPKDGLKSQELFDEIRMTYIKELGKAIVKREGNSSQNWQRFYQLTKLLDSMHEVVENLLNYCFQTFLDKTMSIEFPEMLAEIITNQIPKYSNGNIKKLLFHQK
Procedure, shortened: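 Measurement of GAL4-UAS-driven reporter mRNA in human HepG2 liver cells 24 h post-dosing, using RT-PCR with fluorescent labelling and capillary electrophoresis; the transfected constructs report exogenous NR-GAL4 chimera activity, fitted upward against DMSO.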

[2] = target: Bile acid receptor (Homo sapiens) (UniProt Q96RI1); assay: ATG_FXR_TRANS: Attagene TRANS-FACTORIAL HepG2 Assay for Farnesoid X Receptor (FXR) (AID 2282979); details: HepG2 Attagene TRANS FXR-GAL4 reporter transcription;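 note: hits raise reporter mRNA above DMSO so AC50 marks FXR activation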
Chain of Bile acid receptor (Homo sapiens) (Q96RI1 whole entry, looked up, the tested form may be a part): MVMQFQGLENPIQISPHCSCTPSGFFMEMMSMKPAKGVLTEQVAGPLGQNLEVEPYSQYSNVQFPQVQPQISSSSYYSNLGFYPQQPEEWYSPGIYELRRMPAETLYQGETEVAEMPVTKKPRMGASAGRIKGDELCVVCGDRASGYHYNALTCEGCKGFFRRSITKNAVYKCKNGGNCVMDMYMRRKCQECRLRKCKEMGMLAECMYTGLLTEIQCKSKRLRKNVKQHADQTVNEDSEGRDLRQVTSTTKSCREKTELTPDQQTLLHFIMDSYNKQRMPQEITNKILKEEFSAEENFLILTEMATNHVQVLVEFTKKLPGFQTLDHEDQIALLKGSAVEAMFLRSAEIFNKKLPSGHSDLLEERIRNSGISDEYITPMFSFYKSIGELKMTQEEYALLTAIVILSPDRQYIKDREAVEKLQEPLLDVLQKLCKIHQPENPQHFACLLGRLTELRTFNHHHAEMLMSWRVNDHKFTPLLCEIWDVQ
Procedure, shortened: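 Transient transfection of HepG2 with multiplexed GAL4-UAS reporter units; exogenous FXR-GAL4 chimera. Dose 24 h → TriZol RNA → oligo(dT) RT → PCR, 6-FAM primer extension, HpaI cut → CE. Gain vs DMSO.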

[3] = target: Oxysterols receptor LXR-beta (Homo sapiens) (UniProt P55055); assay: ATG_LXRb_TRANS: Attagene TRANS-FACTORIAL HepG2 Assay for human Liver X Receptor beta (LXRb) (AID 2282981); details: HepG2 Attagene TRANS GAL4-LXRb reporter, mRNA
Chain of Oxysterols receptor LXR-beta (Homo sapiens) (P55055 whole entry, looked up, the tested form may be a part): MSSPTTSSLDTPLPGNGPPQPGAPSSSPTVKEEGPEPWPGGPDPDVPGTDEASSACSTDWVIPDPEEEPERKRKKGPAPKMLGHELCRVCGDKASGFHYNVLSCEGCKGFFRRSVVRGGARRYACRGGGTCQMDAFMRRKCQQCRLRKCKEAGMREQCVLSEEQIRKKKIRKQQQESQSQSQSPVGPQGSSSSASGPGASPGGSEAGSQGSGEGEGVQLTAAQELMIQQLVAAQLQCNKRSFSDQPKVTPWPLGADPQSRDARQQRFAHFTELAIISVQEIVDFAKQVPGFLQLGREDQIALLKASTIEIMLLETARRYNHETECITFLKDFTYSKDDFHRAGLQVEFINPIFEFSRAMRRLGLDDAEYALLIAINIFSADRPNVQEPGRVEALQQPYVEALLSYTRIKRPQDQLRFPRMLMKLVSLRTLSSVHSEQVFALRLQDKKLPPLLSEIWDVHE
Procedure, shortened: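 Multiplexed reporter assay, HepG2, 24 h dosing. Fluorescence of labelled RT-PCR products after capillary electrophoresis gives transcript level; positive fitting direction relative to DMSO.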

[4] = ATG_M_06_TRANS: Attagene TRANS-FACTORIAL HepG2 Assay for M06 Transcription Factor (Internal Marker) (AID 2282983); details: HepG2 Attagene TRANS M06 internal marker reporter
Procedure, shortened: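 Background control endpoint: reporter mRNA from transiently transfected HepG2 after 24 h dosing, detected by RT-PCR with capillary electrophoresis fluorescence. Analysed for gain versus DMSO.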

[5] = ATG_M_32_TRANS: Attagene TRANS-FACTORIAL HepG2 Assay for M32 Transcription Factor (Internal Marker) (AID 2282984); details: HepG2 Attagene TRANS M32 internal marker reporter;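 note: transcript level of a background control reporter unit measured by RT-PCR and capillary electrophoresis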
Procedure, shortened: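 Internal-marker readout from a multiplexed transcription reporter panel. HepG2 cells were transfected with GAL4-UAS reporter units, treated 24 hours, and reporter transcript levels determined by fluorescence after RT-PCR and capillary separation.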

[6] = target: Transcriptional activator Myb (Homo sapiens) (UniProt P10242); assay: ATG_Myb_CIS: Attagene CIS-FACTORIAL HepG2 Assay for human Myeloblastosis (Myb) Proto-Oncogene Transcription Factor (AID 2282986; active = hit-call score of the fitted dose curve at least 0.9, where 1 is the maximum; inactive = score below 0.9); details: HepG2 Attagene CIS-FACTORIAL Myb reporter transcription; actives raise or lower the signal
Chain of Transcriptional activator Myb (Homo sapiens) (P10242 whole entry, looked up): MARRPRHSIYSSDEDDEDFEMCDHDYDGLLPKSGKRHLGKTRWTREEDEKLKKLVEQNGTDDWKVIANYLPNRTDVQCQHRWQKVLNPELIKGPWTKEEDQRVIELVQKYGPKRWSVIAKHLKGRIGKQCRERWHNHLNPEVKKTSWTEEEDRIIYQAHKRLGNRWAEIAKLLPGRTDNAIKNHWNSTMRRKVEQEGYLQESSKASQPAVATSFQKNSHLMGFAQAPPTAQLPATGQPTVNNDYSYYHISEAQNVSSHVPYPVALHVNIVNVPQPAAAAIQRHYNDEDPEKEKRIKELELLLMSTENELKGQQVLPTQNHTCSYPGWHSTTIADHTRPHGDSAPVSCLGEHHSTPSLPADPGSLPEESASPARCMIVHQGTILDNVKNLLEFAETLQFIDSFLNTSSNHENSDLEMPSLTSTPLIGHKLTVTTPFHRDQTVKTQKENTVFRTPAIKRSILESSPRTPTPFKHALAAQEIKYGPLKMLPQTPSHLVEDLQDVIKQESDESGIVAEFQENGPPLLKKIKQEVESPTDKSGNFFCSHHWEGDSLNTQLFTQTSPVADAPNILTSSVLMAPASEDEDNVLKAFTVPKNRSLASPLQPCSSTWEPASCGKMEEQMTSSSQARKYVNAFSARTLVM
Procedure, shortened: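 Fluorescence signals from capillary electrophoresis of RT-PCR-amplified reporter cDNA give the read-out. Cells: HepG2 transfected with multiple cis-regulated reporter units. Exposure lasts 24 hours; DMSO defines baseline for gain or loss of signal.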

[7] = target: Nuclear respiratory factor 1 (Homo sapiens) (UniProt Q16656); assay: ATG_NRF1_CIS: Attagene CIS-FACTORIAL HepG2 Assay for human Nuclear Respiratory Factor 1 (NRF1) Orphan Gene (AID 2282987; active = hit-call score of the fitted dose curve at least 0.9, where 1 is the maximum; inactive = score below 0.9); details: HepG2 NRF1 cis-element reporter, Attagene multiplex; actives raise or lower the signal
Chain of Nuclear respiratory factor 1 (Homo sapiens) (Q16656 whole entry, looked up): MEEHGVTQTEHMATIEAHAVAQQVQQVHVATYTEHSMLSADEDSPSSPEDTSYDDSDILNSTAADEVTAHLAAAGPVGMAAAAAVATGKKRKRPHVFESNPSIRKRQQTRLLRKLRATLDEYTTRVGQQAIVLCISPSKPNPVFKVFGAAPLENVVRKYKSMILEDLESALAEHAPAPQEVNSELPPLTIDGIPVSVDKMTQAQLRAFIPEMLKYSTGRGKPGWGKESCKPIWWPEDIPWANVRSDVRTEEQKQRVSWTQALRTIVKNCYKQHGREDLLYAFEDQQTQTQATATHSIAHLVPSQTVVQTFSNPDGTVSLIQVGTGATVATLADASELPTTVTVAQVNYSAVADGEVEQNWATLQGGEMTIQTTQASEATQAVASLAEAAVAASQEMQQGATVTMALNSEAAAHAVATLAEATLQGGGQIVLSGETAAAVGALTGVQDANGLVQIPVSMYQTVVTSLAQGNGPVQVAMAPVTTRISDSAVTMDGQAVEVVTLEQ
Procedure, shortened: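 Transcriptional reporter readout, one component of a 52-endpoint multiplexed HepG2 panel. Exposure 24 h; mRNA detected via RT-PCR and fluorescent capillary electrophoresis; fitting in both directions against DMSO.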

[8] = target: Oxysterols receptor LXR-alpha (Homo sapiens) (UniProt Q13133); assay: ATG_LXRa_TRANS: Attagene TRANS-FACTORIAL HepG2 Assay for human Liver X Receptor alpha (LXRa) (AID 2282980); details: HepG2 Attagene TRANS reporter, LXRa transactivation
Chain of Oxysterols receptor LXR-alpha (Homo sapiens) (Q13133 whole entry, looked up, the tested form may be a part): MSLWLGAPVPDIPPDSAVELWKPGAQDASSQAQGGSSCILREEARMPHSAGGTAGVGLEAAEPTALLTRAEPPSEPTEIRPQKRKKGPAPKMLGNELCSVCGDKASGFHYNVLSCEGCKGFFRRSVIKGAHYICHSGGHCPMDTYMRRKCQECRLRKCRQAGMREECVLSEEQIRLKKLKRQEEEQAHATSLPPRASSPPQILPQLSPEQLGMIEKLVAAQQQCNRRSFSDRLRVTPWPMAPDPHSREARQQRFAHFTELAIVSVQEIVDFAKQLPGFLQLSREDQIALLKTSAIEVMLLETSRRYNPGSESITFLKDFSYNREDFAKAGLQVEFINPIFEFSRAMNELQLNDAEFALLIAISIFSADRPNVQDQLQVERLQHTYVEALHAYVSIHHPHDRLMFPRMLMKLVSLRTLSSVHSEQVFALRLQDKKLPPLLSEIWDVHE
Procedure, shortened: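 Transfect HepG2 with GAL4-UAS multiplex reporter constructs (TRANS format, chimeric receptor-GAL4); treat 24 h; extract RNA, reverse-transcribe, PCR-amplify, FAM-label, HpaI-digest; resolve fragments by capillary electrophoresis. Upward response vs DMSO.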

[9] = target: Nuclear receptor subfamily 4 group A member 2 (Homo sapiens) (UniProt P43354); assay: ATG_NURR1_TRANS: Attagene TRANS-FACTORIAL HepG2 Assay for human Nuclear Receptor Related Protein 1 (NURR1) (AID 2282985); details: HepG2 Attagene TRANS reporter, mRNA readout
Chain of Nuclear receptor subfamily 4 group A member 2 (Homo sapiens) (P43354 whole entry, looked up): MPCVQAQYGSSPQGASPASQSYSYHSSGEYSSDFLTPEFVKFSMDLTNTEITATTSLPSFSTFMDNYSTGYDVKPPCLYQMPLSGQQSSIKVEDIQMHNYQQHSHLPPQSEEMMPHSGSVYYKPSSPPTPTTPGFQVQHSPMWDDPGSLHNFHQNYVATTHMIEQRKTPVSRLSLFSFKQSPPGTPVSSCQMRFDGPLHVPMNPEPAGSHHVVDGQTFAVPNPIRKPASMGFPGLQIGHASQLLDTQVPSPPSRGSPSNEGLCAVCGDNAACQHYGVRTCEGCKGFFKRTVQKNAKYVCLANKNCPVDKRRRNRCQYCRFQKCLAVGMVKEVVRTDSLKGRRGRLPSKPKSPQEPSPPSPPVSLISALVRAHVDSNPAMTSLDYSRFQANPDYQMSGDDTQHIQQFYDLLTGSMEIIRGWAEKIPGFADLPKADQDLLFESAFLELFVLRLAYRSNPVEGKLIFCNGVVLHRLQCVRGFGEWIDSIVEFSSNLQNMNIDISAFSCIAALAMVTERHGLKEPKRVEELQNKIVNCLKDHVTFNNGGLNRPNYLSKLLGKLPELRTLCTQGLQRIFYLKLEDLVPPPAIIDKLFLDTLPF
Procedure, shortened: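 Endpoint: reporter mRNA increase relative to DMSO. HepG2 cells transfected with reporter units, treated 24 h; RNA processed by RT-PCR, labelling, HpaI digestion and capillary electrophoresis.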

[10] = target: Hepatocyte nuclear factor 4-alpha (Homo sapiens) (UniProt P41235); assay: ATG_HNF4a_TRANS: Attagene TRANS-FACTORIAL HepG2 Assay for human Hepatocyte Nuclear Factor 4 alpha (HNF4a) (AID 2282982); details: HepG2 HNF4a transactivation reporter, mRNA readout
Chain of Hepatocyte nuclear factor 4-alpha (Homo sapiens) (P41235 whole entry, looked up, the tested form may be a part): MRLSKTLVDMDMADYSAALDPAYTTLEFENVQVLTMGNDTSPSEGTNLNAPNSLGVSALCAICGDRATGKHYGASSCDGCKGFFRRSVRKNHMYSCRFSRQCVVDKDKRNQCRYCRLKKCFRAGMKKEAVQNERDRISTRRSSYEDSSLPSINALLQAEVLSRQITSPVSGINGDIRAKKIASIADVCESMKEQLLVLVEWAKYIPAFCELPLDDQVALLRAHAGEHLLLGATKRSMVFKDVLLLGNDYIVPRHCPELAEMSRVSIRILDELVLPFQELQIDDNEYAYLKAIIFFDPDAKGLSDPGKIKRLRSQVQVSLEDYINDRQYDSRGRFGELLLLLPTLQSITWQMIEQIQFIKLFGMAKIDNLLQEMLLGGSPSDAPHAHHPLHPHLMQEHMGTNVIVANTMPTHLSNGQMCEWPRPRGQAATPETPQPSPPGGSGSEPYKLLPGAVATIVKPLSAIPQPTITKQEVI
Procedure, shortened: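 Endpoint reflects transcriptional activation of a GAL4-UAS reporter by an HNF4a-GAL4 chimera in transfected HepG2 cells, 24 h post-dosing. Fluorescence from RT-PCR products separated by capillary electrophoresis; DMSO baseline.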

| SMILES | outcome [1] | outcome [2] | outcome [3] | outcome [4] | outcome [5] | outcome [6] | outcome [7] | outcome [8] | outcome [9] | outcome [10] | AC50 [9] | AC50 [1] | AC50 [6] |
| --- | --- | --- | --- | --- | --- | --- | --- | --- | --- | --- | --- | --- | --- |
| COC(F)(F)C(F)(C(F)(F)F)C(F)(F)F | inactive | inactive | inactive | inactive | inactive | inactive | inactive | – | – | – | – | – | – |
| Nc1ccc(Oc2ccc(N)c(N)c2)cc1 | inactive | inactive | – | inactive | inactive | inactive | inactive | inactive | inactive | – | – | – | – |
| c1ccc2c(c1)ccc1cc3c(ccc4ccccc43)cc12 | inactive | inactive | inactive | – | inactive | inactive | inactive | inactive | inactive | inactive | – | – | – |
| C[Si](C)(C)O[Si](O)(O)O | inactive | inactive | – | inactive | – | inactive | inactive | inactive | inactive | – | – | – | – |
| C=C1[C@H]2CC[C@@H]3[C@H]2C(C)(C)CCC[C@]13C | inactive | inactive | – | inactive | – | inactive | – | – | inactive | inactive | – | – | – |
| Cc1ccc(C2OC[C@@H]3OC(c4ccc(C)cc4)O[C@H]([C@H](O)CO)[C@@H]3O2)cc1 (stereo partly specified) | inactive | inactive | inactive | inactive | inactive | inactive | inactive | inactive | inactive | inactive | – | – | – |
| CCCCCCCC/C=C\CCCCCCCC(=O)O | inactive | inactive | inactive | inactive | inactive | inactive | inactive | inactive | inactive | – | – | – | – |
| O=[N+]([O-])C1(Br)COCOC1 | inactive | inactive | inactive | inactive | inactive | inactive | – | inactive | inactive | – | – | – | – |
| CC=CCO | inactive | inactive | – | inactive | inactive | inactive | inactive | – | inactive | inactive | – | – | – |
| C=CCOc1c(Br)cc(Br)cc1Br | inactive | inactive | inactive | inactive | inactive | inactive | inactive | – | – | – | 43.4 µM (active) | – | – |
| C=C[C@](C)(O)CC[C@@H]1[C@@]2(C)CCCC(C)(C)[C@@H]2CC[C@@]1(C)O | inactive | inactive | – | inactive | inactive | inactive | – | inactive | inactive | – | – | – | – |
| O=P(O)(O)Oc1ccccc1 | inactive | inactive | inactive | inactive | – | inactive | inactive | – | – | – | – | – | – |
| O=C(Nc1ccccc1)c1ccccc1O | inactive | – | inactive | inactive | – | – | inactive | inactive | inactive | inactive | – | – | – |
| Nc1ccc2cc3ccccc3cc2c1 | inactive | – | inactive | inactive | inactive | inactive | inactive | inactive | inactive | – | – | – | – |
| CCCCCCCCCCCCCCCCCC#N | inactive | – | – | inactive | inactive | inactive | inactive | inactive | inactive | inactive | – | – | – |
| CC1OC1C1CCC2(C)OC2C1 (stereo unspecified) | inactive | – | inactive | – | inactive | inactive | inactive | inactive | inactive | inactive | – | – | – |
| CC=CC(=O)N(CC)c1ccccc1C | inactive | – | inactive | – | inactive | inactive | inactive | inactive | – | inactive | – | – | – |
| CC1(C)O[C@@H]2C[C@H]3[C@@H]4C[C@H](F)C5=CC(=O)C=C[C@]5(C)[C@@]4(F)[C@@H](O)C[C@]3(C)[C@]2(C(=O)CO)O1 | – | – | inactive | inactive | inactive | inactive | inactive | inactive | – | – | – | 0.0525 µM (active) | – |
| COc1cc(NC(=O)CC(C)=O)c(OC)cc1Cl | inactive | – | inactive | – | – | inactive | inactive | inactive | inactive | – | – | – | – |
| C=C[Si](C)(C)O[Si](C)(C)C=C | inactive | – | inactive | inactive | inactive | inactive | inactive | inactive | inactive | inactive | – | – | – |
| C=CCOCC(O)CCl (stereo unspecified) | inactive | – | – | inactive | inactive | inactive | inactive | inactive | inactive | inactive | – | – | – |
| CC(=O)OCCC1CCCCC1 | inactive | – | inactive | inactive | – | inactive | inactive | inactive | – | – | – | – | – |
| CC(=O)NS(=O)(=O)c1ccc(N)cc1 | inactive | – | inactive | inactive | – | inactive | – | inactive | – | – | – | – | – |
| CN(C)CCCN(C)C | inactive | – | inactive | inactive | – | inactive | inactive | inactive | – | – | – | – | – |
| CC1(C)O[C@@H]2C[C@H]3[C@@H]4C[C@H](F)C5=CC(=O)CC[C@]5(C)[C@H]4[C@@H](O)C[C@]3(C)[C@]2(C(=O)CO)O1 | – | – | inactive | inactive | inactive | inactive | inactive | inactive | inactive | – | – | 0.0728 µM (active) | – |
| CNC(=S)NN | inactive | – | inactive | – | inactive | – | inactive | inactive | inactive | – | – | – | – |
| Cc1ccc([N+](=O)[O-])cc1S(=O)(=O)O | inactive | – | inactive | – | – | – | inactive | inactive | inactive | inactive | – | – | 191 µM (active) |
| CC(C)(C)C1CCCCC1=O (stereo unspecified) | inactive | – | inactive | inactive | inactive | inactive | inactive | inactive | – | – | – | – | – |

Reference: PubChem BioAssay (EPA / NIEHS)
